For 40 compounds, Potency results are on record in PubChem BioAssay (Tox21).

Inconclusive results are not listed. A call without a number means that no potency is given here. Activity calls are given as the source filed them. Calls follow the shape of the dose curve; as a rule, active = well fitted inhibition curve with a large enough effect in the repeat runs; inconclusive = weak or mixed curves; inactive = no such curve, though single readings can be large or run the other way.
Potency is read from the fitted curve at half-maximal effect.

The target of this assay is Cytochrome P450 1A2 (Homo sapiens) (UniProt P05177). Nature of the assay: Cytochrome P450 Family 1 Subfamily A Member 2 (CYP1A2) small molecule antagonists: luciferase reporter qHTS assay (AID 1671199). Also: nearly all actives have a fitted effect of over 50% in size. The note with it: P450-Glo CYP1A2 enzyme, luciferin luminescence, 1 h; series mostly up to 115 µM. The source says: National Center for Advancing Translational Sciences [NCATS]
Sequence of Cytochrome P450 1A2 (Homo sapiens) (P05177 whole entry, looked up): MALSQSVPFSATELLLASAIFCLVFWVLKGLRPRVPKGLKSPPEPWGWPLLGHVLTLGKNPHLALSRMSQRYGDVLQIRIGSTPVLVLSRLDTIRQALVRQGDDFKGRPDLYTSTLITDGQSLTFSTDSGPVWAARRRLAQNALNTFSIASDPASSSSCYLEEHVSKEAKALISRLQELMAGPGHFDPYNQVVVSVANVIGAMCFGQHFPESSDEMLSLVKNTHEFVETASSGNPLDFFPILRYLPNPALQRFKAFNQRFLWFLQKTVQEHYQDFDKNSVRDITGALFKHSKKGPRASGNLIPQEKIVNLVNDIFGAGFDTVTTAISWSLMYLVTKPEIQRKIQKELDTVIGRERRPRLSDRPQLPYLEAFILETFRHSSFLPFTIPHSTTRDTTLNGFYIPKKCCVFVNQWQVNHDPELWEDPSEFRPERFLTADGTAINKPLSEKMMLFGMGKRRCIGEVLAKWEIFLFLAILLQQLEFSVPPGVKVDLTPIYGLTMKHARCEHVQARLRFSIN
U.S. Environmental Protection Agency [EPA]
National Institutes of Environmental Health Sciences [NIEHS]
National Toxicology Program [NTP]
U.S. Food and Drug Administration [FDA]
Cytochrome P450 (CYP) enzymes are membrane-bound hemeproteins that play a key role in metabolism of drugs and xenobiotics. Evaluation of the effect of chemicals on CYP isozymes is useful to minimize the adverse drug reactions and toxicities in drug development process. Tox21 chemicals were tested for their effect on CYP enzyme activities by using P450-Glo (TM) screening systems (Promega Corporation, Madison, WI). These systems provide a luminescent method containing proluciferin substrates and are converted to luciferin products by CYP isozymes. The luciferin products formed are detected with a luciferin detection reagent, and the amount of light produced is proportional to CYP activity. P450-Glo (TM) CYP1A2 screening system (Catalog. No. V9770) was used to detect the compounds that interfere in CYP1A2 activity. The positive control compound used for CYP1A2 assay is furafylline (Sigma-Aldrich, St. Louis, MO).
Tox21 Assay Protocol Summary:
Two ul of enzyme-substrate mix was dispensed into medium binding white/solid 1536-well plates (Greiner Bio-One North America Inc., Monroe, NC) using a BioRaptr Flying Reagent Dispenser (FRD, Beckman Coulter, Brea, CA). Compounds dissolved in DMSO and positive control (furafyllline) were transferred to the assay plates at 23 nl using a Pintool station (Wako, San Diego, CA). The assay plates were incubated at room temperature for 10 min. Then 2 ul of NADPH regeneration solution was added to each well of the assay plates using an FRD and incubated at room temperature for 1 h. The reaction was stopped by adding 4 ul of detection reagent using an FRD and after 20 min incubation at room temperature the luminescence signal was measured using a ViewLux plate reader (Perkin Elmer, Shelton, CT). Data were expressed as relative luminescence units.
(In a reporter assay the amount or activity of a reporter protein is the signal.)
Regarding `CC(C)(C)c1cc(C=O)cc(C(C)(C)C)c1O`, the Potency entry is “inactive”. Under `O=C(O)c1cccc(C(=O)O)c1C(=O)O` stands “inactive”; under `O=C(O)COCC(=O)O`, “inactive”; under `O=C(c1ccc(Cl)cc1)c1ccc(Cl)cc1`, 2.52 µM (active). `O=C(OCCCCCOC(=O)c1ccccc1)c1ccccc1`: the Potency was 7.96 µM (active). Under `CS(C)=O` stands “inactive”; under `CC1(COc2ccc(CC3SC(=O)NC3=O)cc2)CCCCC1` (stereo not given), “inactive”; under `COc1ccc(/C(C)=C/C(=O)O)c(OC)c1`, “inactive”. Next, `S=c1[nH][nH]c(=S)s1`: “inactive”. Under `C1CCN(CN2CCCCC2)CC1` stands “inactive”; under `CC(C)CCCCCOC(=O)CS`, “inactive”; under `CCN(CCCCOC(=O)c1ccc(OC)c(OC)c1)C(C)Cc1ccc(OC)cc1` (stereo not given), “inactive”. In the case of `CC1=C(C)C(=O)C(CCCCC#CCCCC#CCO)=C(C)C1=O`, the Potency was 4.9 µM (active).

As for `NC(=O)c1ccccc1C(N)=O`, the Potency was 28.4 µM (active). Next, `CCOC(C)OCC`: “inactive”. `Cc1ccc(NC=O)c(C)c1`: the Potency is 35.6 µM (active). Next, `O=C(c1ccco1)N1CCNCC1`: “inactive”.

For the compound `Clc1cccc(C(c2ccc3nc[nH]c3c2)n2ccnc2)c1` (stereo not given), the Potency is 15.5 µM (active). Under `Cc1cc(C)c(C)c(O)c1` stands 31.7 µM (active). Consider `CCCCC(CC)COCCC#N` (stereo not given), for which the Potency result was “inactive”. In the case of `COc1cc(C)c(Cc2cnc(N)nc2N)cc1OC`, the Potency result was “inactive”. Consider `CCCCCCCCCCCCCCCCN`, for which the Potency result was “inactive”. For `NC(=O)c1ccccc1`, the Potency entry was “inactive”. On to `CCC(C)CCCC(C)(C)O` (stereo not given), for which the Potency entry is “inactive”.

For `Nc1ccccc1Nc1ccccc1`, the Potency was 7.12 µM (active). Under `Cc1ccc(S(=O)(=O)NC(=O)NC2CCCC2)cc1` stands “inactive”; under `CC1(C)CC(=O)CC(C)(C)N1`, “inactive”. Next, `CCCCCCCCOCCCN`: 6.33 µM (active).

With `CCCCCCCCS`, the Potency result was “inactive”. On to `Cc1c(-c2cccnc2)c2ccccc2n1CCCCC(=O)O`, for which the Potency is 31.7 µM (active). Next, `CC(C)Oc1ccccc1O`: “inactive”; `CCCC1CCOC(C)S1` (stereo not given): “inactive”; `Cc1nc(C)c(C)nc1C`: 35.6 µM (active). Under `O=C(O)c1ccccc1[N+](=O)[O-]` stands “inactive”. Consider `O=C(O)c1c2ccccc2cc2ccccc12`, for which the Potency was 10 µM (active).

With `CCCCCCCCCCCC(=O)OCC`, the Potency result was “inactive”.

On to `CC(C)=CCC[C@H](C)CCO`, for which the Potency entry was “inactive”.

As to `C=Cc1ccc(C=C)cc1`, the Potency result is “inactive”. Under `O=c1[nH][nH]c2ccccc12` stands 10.2 µM (active); under `COC(=O)Cc1cccc2ccccc12`, 20 µM (active).
